# Source: PubChem BioAssay (several laboratories)
# Rows were chosen to be rich in hits. Some 5.6% of all compounds tested hit in one or more screens of this group.
# PfGluPho inh – PfG6PD (Plasmodium falciparum) enzyme inhibition; AID 504690; hit rate 0.78% among 350,000; PfGluPho enzyme, NADPH resazurin-diaphorase fluorescence; inhibition, % at 20 µM;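 active means inhibition reaching at least a set limit at 20 µM in the primary screen, cut at about 59% in these data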;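 further: 0% = DMSO wells with substrate and 100% = DMSO wells lacking glucose-6-phosphate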
# PfM18AAP inh – blocks P. falciparum M18 aspartyl aminopeptidase | recombinant PfM18AAP, H-Glu-NHMec fluorogenic cleavage | inhibition, % at 7.35 µM | hit rate 1.2% among 290,000;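 active means inhibition above the campaign mean inhibition over all tested compounds plus 3 SD, cut at about 28% in these data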;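 further: 0% = plate median of test compound wells and 100% = 2 mM ZnCl2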
# PHOSPHO1 inh – blocks human PHOSPHO1 phosphatase activity; recombinant PHOSPHO1, absorbance phosphatase assay; inhibition, % at 13.3 µM; hit rate 1.1% among 290,000; in the data active means inhibition above about 60%
# Target sequence (Q8TCT1 whole entry, looked up): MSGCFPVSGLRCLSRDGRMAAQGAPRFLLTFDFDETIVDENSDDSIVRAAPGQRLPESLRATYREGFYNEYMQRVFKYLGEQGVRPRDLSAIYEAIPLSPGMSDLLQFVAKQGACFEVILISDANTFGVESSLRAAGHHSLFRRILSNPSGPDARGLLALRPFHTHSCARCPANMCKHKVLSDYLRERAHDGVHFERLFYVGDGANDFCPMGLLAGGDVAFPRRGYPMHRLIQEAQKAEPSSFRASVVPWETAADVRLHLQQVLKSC
# H9c2 protect – protects H9c2 cardiomyocytes from peroxide injury; H2O2 injury protection, ATPLite, 2 h; protection from H2O2 cell death, % at 20 µM; hit rate 0.63% among 360,000; AID 588492;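 active means compounds giving at least 50% protection of heart cells from peroxide-induced death in the single-dose screen, raw or plate-pattern-corrected value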;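 further: 0% = DMSO wells with peroxide and 100% = DMSO wells without peroxide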
# ALR H2O2 inh – human ALR oxidase inhibition via reduced H2O2 | hit rate 3.8% among 290,000 | inhibition, % (no concentration beside the values) | purified ALR, DTT oxidation, H2O2 HRP-luminol luminescence | P55789 | AID 485317;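 active means mean replicate inhibition above about 79%, with every replicate also reaching it, limit read from the data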
# An asterisk follows results filed as active; ? = inconclusive; . = not tested or not shown.
SMILES,PfGluPho inh,PfM18AAP inh,PHOSPHO1 inh,H9c2 protect,ALR H2O2 inh
CCOc1cc(/C=N/Nc2ncnc(Cl)c2N)ccc1O,-0.7,14.9,6.5,-8.9,98.8*
O=C(COc1cccnc1[N+](=O)[O-])c1ccc(Cl)s1,51.6,31.7*,14.7,-1.1,-11.6
C[C@@H](NC(=O)Cn1ccc(N)nc1=O)c1cccc2ccccc12,-17.4,.,.,-5.6,-4.5
COc1ccc(C(=O)Nc2nc(C)c(C)s2)cc1OC,10.8,-2.8,16.0,-4.2,99.2*
COc1cc(-n2c(=O)c3ccccc3n(Cc3cc(=O)n4ccccc4n3)c2=O)cc(OC)c1OC,-3.4,11.7,-9.4,56.6*,1.7
Fc1ccc(C(c2nnnn2CCc2ccccc2)N2CCCc3ccccc32)cc1 (stereo unspecified),19.2,0.7,-2.6,-7.6,-4.8
Cc1csc(NC(=O)CSc2nc3ccccc3c3c2CCCC3)n1,7.3,-1.1,-0.6,-11.5,-1.5
CCN1C(=O)[C@H]2[C@H]3CN=C(SCc4ccc(C#N)cc4)N3[C@@](Cc3ccccc3)(C(=O)OC)[C@H]2C1=O,7.9,.,.,54.8*,.
CCN(CC)c1ccc(N2C(=NC(=O)C3CCCO3)SC3CS(=O)(=O)CC32)cc1 (stereo unspecified),2.5,8.1,17.4,2.9,98.7*
COc1ccccc1OCC(=O)Nc1nnc(-c2ccco2)s1,-18.1,6.6,74.5*,0.5,.
CCCC(=O)Nc1c(-c2cccc(OC)c2)c(=O)c2ccccc2n1C,-1.1,1.7,0.0,7.4,-5.8
COC(=O)CCN1CCC2CC1c1cc(-c3cccc(C)c3)ccc12 (stereo unspecified),-2.0,.,.,8.9,.
Nc1ccc(-c2nc3c(ccc4ccccc43)[nH]2)cc1,37.1,3.5,49.4,-2.3,98.9*
CCN(CC)CCCn1c2c(c(SCC(=O)N3CCc4ccccc43)nc1=O)CCC2,11.1,.,.,4.2,-5.7
COc1ccccc1C(=O)NC(=O)COC(=O)c1ccc([N+](=O)[O-])cc1Cl,4.5,.,.,-3.0,2.8
CCOC(=O)c1cnc(SCC(=O)c2ccccc2)nc1N,47.6,11.9,101.9*,-4.3,-6.0
COc1cccc(CN(C)C(=O)c2cccc(OCc3ccccc3)c2)c1,-8.9,0.8,16.0,-3.7,3.1
Cc1cc(C(=O)N2CCN(S(=O)(=O)c3ccc(C)c(C)c3)CC2)no1,-2.9,.,.,-7.3,.
O=C(O)c1ccccc1CSc1nc2ccccc2o1,-18.8,1.3,75.2*,-4.3,35.6
O=C(Nc1cc(Cl)ccc1-n1cncn1)c1ccc([N+](=O)[O-])o1,15.2,.,.,9.6,-55.8
CC(C)c1ccc(NC(=O)Cc2c(C(=O)O)n(C)c3ccccc23)cc1,-24.9,-0.6,18.4,-0.3,97.0*
CC(Oc1ccc(F)cc1)C(=O)Nc1ccc(N2CCOCC2)cc1N1CCOCC1 (stereo unspecified),5.9,.,.,-1.2,?
NNC(=O)C1CC(O)CN1S(=O)(=O)c1ccc2ccccc2c1 (stereo unspecified),3.7,.,.,4.2,-10.4
CC1CCN(C(=O)c2ccc(N(C)S(C)(=O)=O)cc2)CC1,-14.4,1.5,-14.4,4.2,-4.0
CN(C)C(=O)c1cc(C(=O)c2ccc(F)cc2C(F)(F)F)c[nH]1,-1.6,-4.5,19.9,-11.8,5.4
SMILES,PfGluPho inh,PfM18AAP inh,PHOSPHO1 inh,H9c2 protect,ALR H2O2 inh
O=C1c2cccnc2-c2ncccc21,-4.9,-3.8,42.0,1.5,.
C=CCn1c(-c2cccn(Cc3ccccc3)c2=O)n[nH]c1=S,24.3,7.6,-66.9,-5.8,35.5
Cc1cccc(Nc2ncnc3ccc(Br)cc23)c1,12.9,-3.1,8.1,-2.1,.
Brc1csc(C=Nc2ccc3c(c2)OCCOCCOCCOCCO3)c1,19.2,8.5,-11.9,-5.0,99.6*
CN(C)c1ccc(/C=N/n2c(-c3ccccc3Br)n[nH]c2=S)cc1,39.1,19.8,12.9,-3.2,96.3*
Cc1ccc(C2C(C#N)=C(N)Oc3cc(N)ccc32)cc1 (stereo unspecified),-6.1,6.8,-1.0,-0.6,95.9*
CCOC(=O)c1cnc2c(c(C)nn2CC)c1NCCN1CCOCC1,-3.2,-4.3,36.8,1.3,-2.6
O=C(COC(=O)c1cnccn1)NCCc1ccc(Cl)cc1,8.5,.,.,7.2,.
Cc1ccc(NC(=O)CSCC(=O)NCc2ccco2)cc1,12.5,.,.,-0.1,34.2
